Experimental data taken from the supplement of paper PMC6089552.
Screen size: about 3,200 compounds; about 300 (9.4%) showed activity. The sample holds actives, similar compounds and a random draw of the others, so the mix is not that of the screen.

Tested on: A673/TR/shEF
Experiment: cell viability (LOESS-normalised, relative to median of negative controls) (log2 ratio); higher = more viable cells (less compound effect), active = hit call of the paper (over 3 MAD below the median)
Conditions: treatment time: 72 h
Procedure, shortened: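 Doxycycline, present or absent from 24 h before compounds, was used to induce EWS-FLI1 shRNA knockdown in A673/TR/shEF Ewing sarcoma cells at 1,500 per well in 384-well plates. Cells then received library compounds at two or more concentrations, or DMSO controls, for three days. Viability was measured by CellTiter-Glo luminescence on an Envision reader, and per-plate LOESS correction, division by the negative-control median and log2 transformation followed.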

[1] = 0.025 µM, library screen: screen1, EWS-FLI1 expression: high (no doxycycline)
[2] = 0.025 µM, library screen: screen1, EWS-FLI1 expression: low (doxycycline-induced shRNA knockdown)
[3] = 0.25 µM, library screen: screen1, EWS-FLI1 expression: high (no doxycycline)
[4] = 0.25 µM, library screen: screen1, EWS-FLI1 expression: low (doxycycline-induced shRNA knockdown)
[5] = 2.5 µM, library screen: screen1, EWS-FLI1 expression: high (no doxycycline)
[6] = 2.5 µM, library screen: screen1, EWS-FLI1 expression: low (doxycycline-induced shRNA knockdown)
[7] = 25 µM, library screen: screen1, EWS-FLI1 expression: high (no doxycycline)
[8] = 25 µM, library screen: screen1, EWS-FLI1 expression: low (doxycycline-induced shRNA knockdown)
[9] = 0.25 µM, library screen: screen2, EWS-FLI1 expression: high (no doxycycline)
[10] = 0.25 µM, library screen: screen2, EWS-FLI1 expression: low (doxycycline-induced shRNA knockdown)
[11] = 2.5 µM, library screen: screen2, EWS-FLI1 expression: high (no doxycycline)
[12] = 2.5 µM, library screen: screen2, EWS-FLI1 expression: low (doxycycline-induced shRNA knockdown)

Measured: cell viability (log2)

N#CC(C#N)=Cc1cc(O)c(O)c([N+](=O)[O-])c1
0.283: [3]
active: [5] -0.167 | [7] -0.153
inactive: [1] 0.235 | [2] -0.0184 | [4] 0.00958 | [6] -0.0107 | [8] 0.176

COc1cc(C=C(C#N)C#N)cc(O)c1O
inactive: [9] 0.15 | [10] 0.104 | [11] 0.12 | [12] 0.124

N#CC(C#N)=Cc1ccc(O)cc1
inactive: [1] 0.0481 | [2] 0.0237 | [3] 0.0596 | [4] 0.0262 | [5] 0.0426 | [6] 0.0755 | [7] 0.0734 | [8] 0.0191

N#CC(C#N)=Cc1cc(O)c(O)c(O)c1
inactive: [1] -0.0494 | [2] 0.0428 | [3] 0.0608 | [4] -0.0659 | [9] 0.269 | [10] 0.131 | [5] -0.0151 | [6] 0.0163 | [11] 0.19 | [12] 0.0774 | [7] 0.0348 | [8] 0.1

N#CC(C#N)=Cc1ccc(O)c(O)c1
inactive: [1] 0.0488 | [2] -0.0484 | [3] 0.042 | [4] -0.0954 | [9] 0.172 | [10] 0.124 | [5] 0.0531 | [6] -0.000697 | [11] 0.143 | [12] 0.061 | [7] -0.0656 | [8] 0.016

N#CC(C#N)=Cc1ccc([N+](=O)[O-])c(O)c1
active: [5] -0.131 | [6] -0.169 | [11] -0.559 | [12] -0.298 | [7] -0.408 | [8] -0.158
inactive: [2] 0.0132 | [4] -0.0619 | [9] 0.0683 | [10] 0.016
0.298: [1]
0.311: [3]

C[N+](C)(C)CCOC(=O)CBr
inactive: [9] 0.173 | [10] 0.097 | [11] 0.0892 | [12] 0.139

COc1ccc2c(c[n+](C)c3c4cc5c(cc4ccc23)OCO5)c1OC
inactive: [9] 0.273 | [10] 0.121 | [11] 0.106 | [12] 0.0124

CN1CC[C@@]23CCCC[C@@H]2[C@@H]1Cc1ccc(O)cc13
inactive: [9] 0.228 | [10] 0.105 | [11] 0.167 | [12] 0.081

C[C@]12CCC(=O)C=C1CCc1ccc(O)cc12
inactive: [3] 0.081 | [4] -0.029 | [5] 0.111 | [6] 0.113

CC(C)c1cc2c(c(O)c1O)[C@@]1(C(=O)O)CCCC(C)(C)[C@@H]1CC2
inactive: [3] 0.0242 | [4] 0.0347 | [5] 0.115 | [6] 0.191

CCC(C)C(=O)OC1CC2(C)C(c3ccoc3)OC(=O)CC23OC2(C)OC34C(OC(=O)C(C)C)C3(O)C(OC(=O)C5(C)OC5C)C5(C)CC3(O)C(C)(C5CC(=O)OC)C14O2 (stereo not given)
inactive: [3] 0.108 | [4] -0.0058 | [5] 0.0939 | [6] 0.12

CO[C@H]1C[C@H](O[C@H]2CC[C@@]3(C)[C@H](CC[C@@H]4[C@@H]3CC[C@]3(C)[C@@H](C5=CC(=O)OC5)[C@@H](OC(C)=O)C[C@]43O)C2)O[C@@H](C)[C@@H]1O
active: [3] -0.578 | [4] -1.73 | [5] -3.54 | [6] -4.25

CC(=O)O[C@@H]1CC[C@@]2(C)[C@@H](CC[C@@H]3[C@@H]2CC[C@]2(C)C(=O)CC[C@@H]32)C1
inactive: [3] 0.0923 | [4] 0.0254 | [5] 0.0362 | [6] 0.0893

CC(=O)OC1CC(OC2C(O)CC(OC3C(O)CC(OC4CCC5(C)C(CCC6C5CC(O)C5(C)C(C7=CC(=O)OC7)CCC65O)C4)OC3C)OC2C)OC(C)C1OC1OC(CO)C(O)C(O)C1O (stereo not given)
active: [5] -2.91 | [6] -3.01
inactive: [3] 0.0557 | [4] -0.286

CC(=O)OC1CCC2(C)C(CCC3C2CCC2(C)C(C4=CC(=O)OC4)C(OC(C)=O)CC32O)C1 (stereo not given)
inactive: [3] -0.0585 | [4] -0.416
active: [5] -2.02 | [6] -2.26

CC(=O)O[C@H]1C[C@@H]2CC[C@@H]3[C@H](CC[C@@]4(C)[C@H]3C[C@H]([N+]3(C)CCCCC3)[C@@H]4OC(C)=O)[C@@]2(C)C[C@@H]1[N+]1(C)CCCCC1
inactive: 0.103 µM, library screen: screen3, EWS-FLI1 expression: high (no doxycycline) 0.0285 | 0.103 µM, library screen: screen3, EWS-FLI1 expression: low (doxycycline-induced shRNA knockdown) 0.0357 | [9] 0.133 | [10] 0.105 | 0.308 µM, library screen: screen3, EWS-FLI1 expression: high (no doxycycline) 0.115 | 0.308 µM, library screen: screen3, EWS-FLI1 expression: low (doxycycline-induced shRNA knockdown) 0.051 | 0.926 µM, library screen: screen3, EWS-FLI1 expression: high (no doxycycline) 0.183 | 0.926 µM, library screen: screen3, EWS-FLI1 expression: low (doxycycline-induced shRNA knockdown) 0.0779 | [11] 0.145 | [12] 0.0752 | 2.8 µM, library screen: screen3, EWS-FLI1 expression: high (no doxycycline) 0.112 | 2.8 µM, library screen: screen3, EWS-FLI1 expression: low (doxycycline-induced shRNA knockdown) 0.0286 | 8.3 µM, library screen: screen3, EWS-FLI1 expression: high (no doxycycline) 0.106 | 8.3 µM, library screen: screen3, EWS-FLI1 expression: low (doxycycline-induced shRNA knockdown) 0.0203 | 25 µM, library screen: screen3, EWS-FLI1 expression: high (no doxycycline) 0.16 | 25 µM, library screen: screen3, EWS-FLI1 expression: low (doxycycline-induced shRNA knockdown) 0.0865

C[C@]12CC[C@H](O)C[C@H]1CC[C@@H]1[C@@H]2CC[C@]2(C)[C@@H](C3=CC(=O)OC3)[C@@H](O)C[C@]12O
inactive: [3] 0.0825 | [4] 0.115 | [5] 0.137 | [6] 0.0999

C[C@H]1O[C@@H](O[C@H]2[C@@H](O)C[C@H](O[C@H]3[C@@H](O)C[C@H](O[C@H]4CC[C@@]5(C)[C@H](CC[C@@H]6[C@@H]5CC[C@]5(C)[C@@H](C7=CC(=O)OC7)[C@@H](O)C[C@]65O)C4)O[C@@H]3C)O[C@@H]2C)C[C@H](O)[C@@H]1O
active: [3] -0.13 | [4] -0.332 | [5] -1.73 | [6] -1.76

NS(=O)(=O)c1ccc2c(c1)CNCC2
inactive: [9] 0.162 | [10] 0.085 | [11] 0.143 | [12] 0.0805

CC[S+]([O-])CCSP(=O)(OC)OC (stereo not given)
inactive: [3] 0.119 | [4] 0.0126 | [5] 0.119 | [6] 0.0247

NC(=O)c1cc([N+](=O)[O-])cc([N+](=O)[O-])c1
inactive: 0.025 µM, library screen: screen2, EWS-FLI1 expression: high (no doxycycline) 0.148 | 0.025 µM, library screen: screen2, EWS-FLI1 expression: low (doxycycline-induced shRNA knockdown) 0.069 | [3] 0.071 | [4] 0.00829 | [9] 0.134 | [10] 0.0542 | [5] 0.16 | [6] 0.158 | [11] 0.195 | [12] 0.121 | 25 µM, library screen: screen2, EWS-FLI1 expression: high (no doxycycline) 0.244 | 25 µM, library screen: screen2, EWS-FLI1 expression: low (doxycycline-induced shRNA knockdown) 0.114
